Results reported in the supplement of paper PMC4466140.

B1: unnamed (peptide)
chain: TPEIPPPLPPKIMVH
B2: unnamed (peptide)
chain: NFLRLLIGLPSQNEL

Target: AgAbp1
Test: SPOT peptide array binding signal intensity (averaged, normalized) (arbitrary units (background-subtracted, floor 0; scale differs between SH3 domains)); higher = stronger binding of the SH3 domain to the peptide
Procedure, shortened: (§1)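 GST-fused SH3 domains, from four yeast species, were produced in E. coli BL21(DE3) and captured on glutathione Sepharose. Membranes of cellulose carrying synthetic 15-mer peptides, in which cysteines had been replaced by serines, were exposed to each domain at 10 μg/ml overnight at 4°C in TBS-based blocking buffer. After anti-GST antibody, an HRP anti-mouse secondary and luminol, spots were imaged and quantified using Genespotter. Binding signal is normalized and background-subtracted spot intensity, averaged over replicates, in arbitrary units that differ between domains.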

Row | Binder | SPOT peptide array binding signal intensity
1 | B1 | ≤ 0
2 | B2 | ≤ 0

Target: AgBbc1
Test: as above
Procedure, shortened: as §1

Row | Binder | SPOT peptide array binding signal intensity
3 | B1 | ≤ 0
4 | B2 | 4.25

Target: AgBem1-D1
Test: as above
Procedure, shortened: as §1

Row | Binder | SPOT peptide array binding signal intensity
5 | B1 | ≤ 0
6 | B2 | 132

Target: AgBzz1-D1
Test: as above
Procedure, shortened: as §1

Row | Binder | SPOT peptide array binding signal intensity
7 | B1 | ≤ 0
8 | B2 | 17.5

Target: AgBzz1-D2
Test: as above
Procedure, shortened: as §1

Row | Binder | SPOT peptide array binding signal intensity
9 | B1 | 4.5
10 | B2 | 6.5

Target: AgCyk3
Test: as above
Procedure, shortened: as §1

Row | Binder | SPOT peptide array binding signal intensity
11 | B1 | ≤ 0
12 | B2 | 3.5

Target: AgFus1
Test: as above
Procedure, shortened: as §1

Row | Binder | SPOT peptide array binding signal intensity
13 | B1 | ≤ 0
14 | B2 | 950

Target: AgHof1
Test: as above
Procedure, shortened: as §1

Row | Binder | SPOT peptide array binding signal intensity
15 | B1 | 631
16 | B2 | 31.5

Target: AgHse1
Test: as above
Procedure, shortened: as §1

Row | Binder | SPOT peptide array binding signal intensity
17 | B1 | 822
18 | B2 | 2760

Target: AgLsb1
Test: as above
Procedure, shortened: as §1

Row | Binder | SPOT peptide array binding signal intensity
19 | B1 | ≤ 0
20 | B2 | ≤ 0

Target: AgLsb4
Test: as above
Procedure, shortened: as §1

Row | Binder | SPOT peptide array binding signal intensity
21 | B1 | 232
22 | B2 | 248

Target: AgMyo5
Test: as above
Procedure, shortened: as §1

Row | Binder | SPOT peptide array binding signal intensity
23 | B1 | 496
24 | B2 | 2.75

Target: AgNbp2
Test: as above
Procedure, shortened: as §1

Row | Binder | SPOT peptide array binding signal intensity
25 | B1 | ≤ 0
26 | B2 | 39

Target: AgRvs167
Test: as above
Procedure, shortened: as §1

Row | Binder | SPOT peptide array binding signal intensity
27 | B1 | 9.33
28 | B2 | 2

Target: AgSho1
Test: as above
Procedure, shortened: as §1

Row | Binder | SPOT peptide array binding signal intensity
29 | B1 | 66
30 | B2 | 263

Target: AgSla1-D1-D2
Test: as above
Procedure, shortened: as §1

Row | Binder | SPOT peptide array binding signal intensity
31 | B1 | ≤ 0
32 | B2 | 50

Target: AgSla1-D3
Test: as above
Procedure, shortened: as §1

Row | Binder | SPOT peptide array binding signal intensity
33 | B1 | ≤ 0
34 | B2 | 4.5

Target: CaAbp1-D1
Test: as above
Procedure, shortened: as §1

Row | Binder | SPOT peptide array binding signal intensity
35 | B1 | 6.5
36 | B2 | ≤ 0

Target: CaAbp1-D2
Test: as above
Procedure, shortened: as §1

Row | Binder | SPOT peptide array binding signal intensity
37 | B1 | ≤ 0
38 | B2 | ≤ 0

Target: CaBbc1
Test: as above
Procedure, shortened: as §1

Row | Binder | SPOT peptide array binding signal intensity
39 | B1 | ≤ 0
40 | B2 | ≤ 0

Target: CaBem1-D1
Test: as above
Procedure, shortened: as §1

Row | Binder | SPOT peptide array binding signal intensity
41 | B1 | ≤ 0
42 | B2 | ≤ 0

Target: CaBzz1-D1
Test: as above
Procedure, shortened: as §1

Row | Binder | SPOT peptide array binding signal intensity
43 | B1 | ≤ 0
44 | B2 | 39

Target: CaBzz1-D2
Test: as above
Procedure, shortened: as §1

Row | Binder | SPOT peptide array binding signal intensity
45 | B1 | ≤ 0
46 | B2 | 37

Target: CaCyk3
Test: as above
Procedure, shortened: as §1

Row | Binder | SPOT peptide array binding signal intensity
47 | B1 | ≤ 0
48 | B2 | 4

Target: CaFus1
Test: as above
Procedure, shortened: as §1

Row | Binder | SPOT peptide array binding signal intensity
49 | B1 | 74
50 | B2 | 2560

Target: CaHof1
Test: as above
Procedure, shortened: as §1

Row | Binder | SPOT peptide array binding signal intensity
51 | B1 | 20.5
52 | B2 | 1.5

Target: CaHse1
Test: as above
Procedure, shortened: as §1

Row | Binder | SPOT peptide array binding signal intensity
53 | B1 | 3420
54 | B2 | 156

Target: CaLsb1
Test: as above
Procedure, shortened: as §1

Row | Binder | SPOT peptide array binding signal intensity
55 | B1 | ≤ 0
56 | B2 | 2.5

Target: CaLsb4
Test: as above
Procedure, shortened: as §1

Row | Binder | SPOT peptide array binding signal intensity
57 | B1 | 1090
58 | B2 | 3

Target: CaMyo5
Test: as above
Procedure, shortened: as §1

Row | Binder | SPOT peptide array binding signal intensity
59 | B1 | 25.5
60 | B2 | 8.25

Target: CaNbp2
Test: as above
Procedure, shortened: as §1

Row | Binder | SPOT peptide array binding signal intensity
61 | B1 | 9
62 | B2 | 259

Target: CaRvs167
Test: as above
Procedure, shortened: as §1

Row | Binder | SPOT peptide array binding signal intensity
63 | B1 | 29.8
64 | B2 | 72

Target: CaRvs167-3
Test: as above
Procedure, shortened: as §1

Row | Binder | SPOT peptide array binding signal intensity
65 | B1 | ≤ 0
66 | B2 | 143

Target: CaSho1
Test: as above
Procedure, shortened: as §1

Row | Binder | SPOT peptide array binding signal intensity
67 | B1 | 124
68 | B2 | 731

Target: CaSla1-D1-D2
Test: as above
Procedure, shortened: as §1

Row | Binder | SPOT peptide array binding signal intensity
69 | B1 | ≤ 0
70 | B2 | ≤ 0

Target: CaSla1-D3
Test: as above
Procedure, shortened: as §1

Row | Binder | SPOT peptide array binding signal intensity
71 | B1 | ≤ 0
72 | B2 | 41.2

Target: ScAbp1
Test: as above
Procedure, shortened: as §1

Row | Binder | SPOT peptide array binding signal intensity
73 | B1 | ≤ 0
74 | B2 | ≤ 0

Target: ScBbc1
Test: as above
Procedure, shortened: as §1

Row | Binder | SPOT peptide array binding signal intensity
75 | B1 | ≤ 0
76 | B2 | 0.5

Target: ScBem1-D1
Test: as above
Procedure, shortened: as §1

Row | Binder | SPOT peptide array binding signal intensity
77 | B1 | ≤ 0
78 | B2 | 18

Target: ScBzz1-D1
Test: as above
Procedure, shortened: as §1

Row | Binder | SPOT peptide array binding signal intensity
79 | B1 | ≤ 0
80 | B2 | 19

Target: ScBzz1-D2
Test: as above
Procedure, shortened: as §1

Row | Binder | SPOT peptide array binding signal intensity
81 | B1 | 11
82 | B2 | 21

Target: ScCyk3
Test: as above
Procedure, shortened: as §1

Row | Binder | SPOT peptide array binding signal intensity
83 | B1 | ≤ 0
84 | B2 | 101

Target: ScFus1
Test: as above
Procedure, shortened: as §1

Row | Binder | SPOT peptide array binding signal intensity
85 | B1 | ≤ 0
86 | B2 | 1020

Target: ScHof1
Test: as above
Procedure, shortened: as §1

Row | Binder | SPOT peptide array binding signal intensity
87 | B1 | 722
88 | B2 | 1.5

Target: ScHse1
Test: as above
Procedure, shortened: as §1

Row | Binder | SPOT peptide array binding signal intensity
89 | B1 | ≤ 0
90 | B2 | 2880

Target: ScLsb1
Test: as above
Procedure, shortened: as §1

Row | Binder | SPOT peptide array binding signal intensity
91 | B1 | 109
92 | B2 | 0.75

Target: ScLsb2
Test: as above
Procedure, shortened: as §1

Row | Binder | SPOT peptide array binding signal intensity
93 | B1 | ≤ 0
94 | B2 | ≤ 0

Target: ScLsb3
Test: as above
Procedure, shortened: as §1

Row | Binder | SPOT peptide array binding signal intensity
95 | B1 | 6940
96 | B2 | 276

Target: ScLsb4
Test: as above
Procedure, shortened: as §1

Row | Binder | SPOT peptide array binding signal intensity
97 | B1 | 376
98 | B2 | ≤ 0

Target: ScMyo3
Test: as above
Procedure, shortened: as §1

Row | Binder | SPOT peptide array binding signal intensity
99 | B1 | 611
100 | B2 | 4

Target: ScMyo5
Test: as above
Procedure, shortened: as §1

Row | Binder | SPOT peptide array binding signal intensity
101 | B1 | 380
102 | B2 | ≤ 0

Target: ScNbp2
Test: as above
Procedure, shortened: as §1

Row | Binder | SPOT peptide array binding signal intensity
103 | B1 | 2
104 | B2 | 53

Target: ScPex13
Test: as above
Procedure, shortened: as §1

Row | Binder | SPOT peptide array binding signal intensity
105 | B1 | 1210
106 | B2 | ≤ 0

Target: ScRvs167
Test: as above
Procedure, shortened: as §1

Row | Binder | SPOT peptide array binding signal intensity
107 | B1 | 525
108 | B2 | 11.7

Target: ScSho1
Test: as above
Procedure, shortened: as §1

Row | Binder | SPOT peptide array binding signal intensity
109 | B1 | 1610
110 | B2 | 1160

Target: ScSla1-D1-D2
Test: as above
Procedure, shortened: as §1

Row | Binder | SPOT peptide array binding signal intensity
111 | B1 | ≤ 0
112 | B2 | ≤ 0

Target: ScSla1-D3
Test: as above
Procedure, shortened: as §1

Row | Binder | SPOT peptide array binding signal intensity
113 | B1 | ≤ 0
114 | B2 | 8.5

Target: SpAbp1-D1
Test: as above
Procedure, shortened: as §1

Row | Binder | SPOT peptide array binding signal intensity
115 | B1 | ≤ 0
116 | B2 | 1

Target: SpBbc1
Test: as above
Procedure, shortened: as §1

Row | Binder | SPOT peptide array binding signal intensity
117 | B1 | 0.5
118 | B2 | 3.75

Target: SpBzz1-D1
Test: as above
Procedure, shortened: as §1

Row | Binder | SPOT peptide array binding signal intensity
119 | B1 | 68
120 | B2 | 22

Target: SpBzz1-D2
Test: as above
Procedure, shortened: as §1

Row | Binder | SPOT peptide array binding signal intensity
121 | B1 | ≤ 0

Target: SpCyk3
Test: as above
Procedure, shortened: as §1

Row | Binder | SPOT peptide array binding signal intensity
122 | B1 | ≤ 0

Target: SpHof1
Test: as above
Procedure, shortened: as §1

Row | Binder | SPOT peptide array binding signal intensity
123 | B1 | ≤ 0

Target: SpHof1-2
Test: as above
Procedure, shortened: as §1

Row | Binder | SPOT peptide array binding signal intensity
124 | B1 | 0.5

Target: SpHof1-3
Test: as above
Procedure, shortened: as §1

Row | Binder | SPOT peptide array binding signal intensity
125 | B1 | ≤ 0

Target: SpHse1
Test: as above
Procedure, shortened: as §1

Row | Binder | SPOT peptide array binding signal intensity
126 | B1 | 148

Target: SpLsb1
Test: as above
Procedure, shortened: as §1

Row | Binder | SPOT peptide array binding signal intensity
127 | B1 | 463

Target: SpLsb4
Test: as above
Procedure, shortened: as §1

Row | Binder | SPOT peptide array binding signal intensity
128 | B1 | 852

Target: SpMyo1
Test: as above
Procedure, shortened: as §1

Row | Binder | SPOT peptide array binding signal intensity
129 | B1 | 723

Target: SpNbp2
Test: as above
Procedure, shortened: as §1

Row | Binder | SPOT peptide array binding signal intensity
130 | B1 | ≤ 0

Target: SpPex13
Test: as above
Procedure, shortened: as §1

Row | Binder | SPOT peptide array binding signal intensity
131 | B1 | 9

Target: SpRvs167
Test: as above
Procedure, shortened: as §1

Row | Binder | SPOT peptide array binding signal intensity
132 | B1 | 1520

Target: SpSla1-D1-D2
Test: as above
Procedure, shortened: as §1

Row | Binder | SPOT peptide array binding signal intensity
133 | B1 | ≤ 0

Target: SpSla1-D3
Test: as above
Procedure, shortened: as §1

Row | Binder | SPOT peptide array binding signal intensity
134 | B1 | ≤ 0
